EZH2 inh: blocks human EZH2/PRC2 H3K27 methylation; actives 0.35% (n = 57,000); DELFIA TRF, 1 h; inhibition, % at 12.5 µM; Q15910;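 active = mean inhibition of replicates at least 50% and every single replicate also reaching 50%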;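 note: dimethyl H3K27 on biotinylated H3 21-44 peptide detected by antibody; plate controls were median neutral control wells for no effect and median positive control wells for full effect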
Target sequence (Q15910 whole entry, looked up): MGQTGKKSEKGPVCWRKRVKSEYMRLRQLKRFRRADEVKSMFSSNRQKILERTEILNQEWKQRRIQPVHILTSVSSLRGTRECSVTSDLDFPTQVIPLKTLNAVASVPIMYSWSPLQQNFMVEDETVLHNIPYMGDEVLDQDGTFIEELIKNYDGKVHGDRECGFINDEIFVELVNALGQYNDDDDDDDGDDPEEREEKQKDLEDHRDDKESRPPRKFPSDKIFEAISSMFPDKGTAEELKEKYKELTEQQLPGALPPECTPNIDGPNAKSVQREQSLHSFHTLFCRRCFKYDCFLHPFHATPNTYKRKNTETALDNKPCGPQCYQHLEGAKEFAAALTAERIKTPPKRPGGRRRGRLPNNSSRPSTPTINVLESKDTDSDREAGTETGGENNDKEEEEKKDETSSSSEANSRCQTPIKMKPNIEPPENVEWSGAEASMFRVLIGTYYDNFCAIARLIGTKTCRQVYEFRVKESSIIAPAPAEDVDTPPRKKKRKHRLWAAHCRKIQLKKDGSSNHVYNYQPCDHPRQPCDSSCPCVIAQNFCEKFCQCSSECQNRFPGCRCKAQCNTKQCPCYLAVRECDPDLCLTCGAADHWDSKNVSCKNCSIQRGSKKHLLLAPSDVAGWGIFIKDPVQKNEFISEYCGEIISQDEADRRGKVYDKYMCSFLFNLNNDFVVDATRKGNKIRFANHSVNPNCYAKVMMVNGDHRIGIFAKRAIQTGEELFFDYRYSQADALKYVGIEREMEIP
* marks the source's active call; other numbers are inactive results. The sample as a whole holds a higher share of hits than the screen did.

SMILES	EZH2 inh
CC(C)C(=O)Nc1ccccc1C(=O)OCc1cccc([N+](=O)[O-])c1	23
Cc1cc(=O)oc2cc(OC(C)C(=O)Nc3ccccc3[N+](=O)[O-])ccc12 (stereo unspecified)	8
C[C@@H]1CN([C@@H](C)CO)C(=O)c2cc(C#Cc3ccncc3)cnc2O[C@@H]1CN(C)CC1CCOCC1	14
O=C(OCc1nc2ccccc2s1)c1ccco1	-1
Cc1ccc(S(=O)(=O)NCC(=O)Nc2ccc(F)cc2F)cc1	-7
O=C1O[C@@H](c2ccccc2)[C@@H](c2ccccc2)N2[C@@H](c3ccccc3OCCO)[C@]3(C(=O)Nc4ccc(C#CC5(O)CCCCCC5)cc43)[C@@H](C(=O)O)[C@H]12	73*
CC(C)(C)[S@@](=O)N1Cc2cc(C(=O)NCCc3ccncc3)nc(-c3cccc(-c4ccc(C#N)cc4)c3)c2[C@H]1CCO	50*
C[C@H]1CN([C@@H](C)CO)S(=O)(=O)c2ccc(C3=CCCCC3)cc2O[C@@H]1CN(C)Cc1cccc(C(=O)O)c1	44
COc1ccc(C(C)=O)c(O)c1	-3
COc1ccc(C#Cc2ccc3c(c2)[C@]2(C(=O)N3)[C@H](C(=O)O)[C@H]3C(=O)O[C@H](c4ccccc4)[C@H](c4ccccc4)N3[C@@H]2c2ccccc2OCCO)cc1	75*
COC(=O)[C@H](Cc1ccc(N=[N+]=[N-])cc1)N1CC(/C=C/[C@@H](O)Cc2ccccc2)=C[C@@H](C2CC2)O1	0
C[C@@H]1O[C@@H](O[C@@H]2[C@@H](O)[C@H](O[C@@H]3[C@@H](O)[C@@H](O)[C@H](O[C@H]4[C@H](OC(=O)[C@]56CCC(C)(C)C[C@H]5C5=CCC7[C@@]8(C)C[C@H](O)[C@H](O[C@@H]9O[C@H](C(=O)O)[C@@H](O)[C@H](O)[C@H]9O)[C@@](C)(CO)C8[C@H](O)C[C@@]7(C)[C@]5(C)C[C@H]6O)O[C@@H](CO)[C@@H]4O)O[C@H]3C)OC[C@H]2O)[C@H](O)[C@H](O)[C@H]1O (stereo partly specified)	99*
COc1ccc(-c2nc(SCC(=O)Nc3cccc(C(F)(F)F)c3)n[nH]2)cc1	19
CCc1c(C)nc(SCC(=O)Nc2ccc(OC)cc2)[nH]c1=O	-12
COc1ccc(/C=N/NC(=O)c2ccccc2O)cc1Br	-8
Cc1cc([N+](=O)[O-])ccc1NC(=O)CSc1nnc(-c2ccccc2)o1	-3
COc1ccc(-c2csc3ncn(CC(=O)Nc4sc5c(c4C#N)CCC5)c(=O)c23)cc1OC	13
Cc1cc(C(=O)NN2C3CSC2CS3)no1	-14
Cc1ccc(-n2nc3ccc(NC(=O)COc4cccc(C)c4)cc3n2)cc1	2
OCCCNc1nc(-c2ccccc2Cl)c2cc(Br)ccc2n1	-2
O=C(COc1ccccc1)Nc1ccc2oc(-c3cccc(Cl)c3)nc2c1	1
Cc1cccc(OCCn2c(C(C)O)nc3ccccc32)c1 (stereo unspecified)	-22
C[C@@H]1CN([C@@H](C)CO)S(=O)(=O)c2ccc(C#CCC3CCCC3)cc2O[C@H]1CN(C)Cc1cccc(C(=O)O)c1	62*
CCn1c(SCC(=O)Nc2ccc(F)c(Cl)c2)nnc1-c1ccc(Cl)cc1Cl	8
COc1ccc(OC)c(NC(=O)COc2cc(C)c(Br)cc2C)c1	-3
SMILES	EZH2 inh
C[C@H]1CN([C@@H](C)CO)S(=O)(=O)c2ccc(/C=C/c3ccccc3)cc2O[C@@H]1CN(C)Cc1ccc(C(=O)O)cc1	53*
COc1ccccc1NC(=O)CCCC(=O)O	12
Cc1ccc([N+](=O)[O-])c(OCCCCn2cncn2)c1	-21
COc1cc(O)cc2c1C(=O)OC(C)C2 (stereo unspecified)	12
COc1ccc(C2CC(=O)c3c(O)cc(O[C@@H]4O[C@H](CO[C@@H]5O[C@@H](C)[C@H](O)[C@@H](O)[C@H]5O)[C@@H](O)[C@H](O)[C@H]4O)cc3O2)cc1 (stereo partly specified)	21
NC(=O)c1ccc(NC(=O)C2CCCN(S(=O)(=O)c3ccc(Br)cc3)C2)cc1 (stereo unspecified)	3
O=[N+]([O-])c1cccc(S(=O)(=O)NCCOc2ccccc2-c2ccccc2)c1	53*
Cc1ccc(S(=O)(=O)N2C(=O)CCC2C(=O)Nc2ccc(I)cc2)cc1 (stereo unspecified)	-6
Cc1cc(=O)[nH]c(SCCOc2ccc(F)cc2)n1	-6
CC(C)(O)C(O)COc1c2ccoc2cc2oc(=O)ccc12 (stereo unspecified)	7
O=C(CCNc1ccc(Cl)c(C(F)(F)F)c1)c1ccccc1	56*
N#Cc1c(NC(=O)COc2ccc(C(=O)NC3CCCCC3)cc2)sc2c1CCC2	-8
CC1OC(Oc2ccc(-c3cc(=O)c4c(O)cc(OC5OC(CO)C(O)C(O)C5O)cc4o3)cc2)C(O)C(O)C1O (stereo unspecified)	9
O=C(CCCCCC(=O)N/N=C/c1ccccc1)NO	-76
Cc1ccc(S(=O)(=O)NCC(=O)Nc2ccc(Cl)c(C(F)(F)F)c2)cc1	-5
Brc1ccc2nc(NCc3ccccn3)nc(-c3ccccc3)c2c1	28
COc1cccc(S(=O)(=O)NCc2ccc(C(=O)O)cc2)c1	-1
Cc1ccc(S(=O)(=O)NC(C)C(=O)Nc2cccc(C(F)(F)F)c2)cc1 (stereo unspecified)	-2
Cc1cc(Cl)cc(Cl)c1OCC(=O)Nc1ccc(Cl)c(-c2nc3ncccc3o2)c1	-14
Cc1cc(C)n2nc3nc(N4CCOCC4)nc(-c4ccc(C(C)C)cc4)c3c2n1	-27
COc1ccc(N2C(=O)CC(SCC(=O)Nc3c(C)cccc3C)C2=O)cc1 (stereo unspecified)	-4
COc1ccc(-c2nnc(SCC(N)=O)n2C)cc1OC	-2
O=C(NCC(c1ccccc1)c1c[nH]c2ccccc12)Nc1ccc(Cl)cc1 (stereo unspecified)	-13
CCn1c(SCC(=O)Nc2c(C)cccc2C)nnc1-c1cnccn1	-4
O=C1CC(c2ccc(O)cc2)Oc2cc(O[C@@H]3O[C@H](CO)[C@@H](O)[C@H](O)[C@H]3O)cc(O)c21 (stereo partly specified)	-2
SMILES	EZH2 inh
CCc1ccc(-c2nc3cc(NC(=O)COc4ccc([N+](=O)[O-])cc4)ccc3o2)cc1	6
COc1ccc([Si](C)(C)[C@@H]2[C@@H](CCn3cc([C@H](O)c4ccccc4)nn3)O[C@]3(C(=O)N(c4ccccc4)c4ccccc43)[C@H]2C)cc1	11
CO[C@@H]1CN(C)C(=O)c2ccc(NS(=O)(=O)c3cccc(F)c3)cc2OC[C@@H](C)N(Cc2cc(F)ccc2F)C[C@@H]1C	48
O[C@@H]1[C@@H](O)[C@H](OC/C=C/c2ccccc2)O[C@H](CO[C@@H]2OC[C@H](O)[C@H](O)[C@H]2O)[C@H]1O	90*
COC(=O)c1ccccc1NC(=O)CNC(=O)c1ccccc1	-7
Cc1cccc(NC(=O)c2ccccc2NC(=O)COc2cccc([N+](=O)[O-])c2)c1C	-6
C[C@@H]1O[C@@H](OC[C@H]2O[C@@H](Oc3ccc(O)cc3)[C@H](O)[C@@H](OC(=O)c3ccc(O)cc3)[C@@H]2O)[C@H](O)[C@H](O)[C@H]1O	38
Clc1nc(NC2CCCCC2)c2cc(Br)ccc2n1	32
O=C(NCCCN1CCOCC1)c1cnn2c(C(F)F)cc(-c3ccccc3)nc12	-2
COc1ccc(-c2coc3c(OC)c(O)ccc3c2=O)cc1	1
COc1ccc2c(c1)c(=O)oc1c(C)c(OCC(=O)NCC3CCCO3)ccc12 (stereo unspecified)	9
O=C(Cn1c(NCCO)nc2ccccc21)c1cccc([N+](=O)[O-])c1	-17
CCCCN(CCCC)c1ccc(/C=N/NC(=O)CCCCCCC(=O)OC)cc1	80*
CC(=O)N(C)c1ccc(OCC(O)Cn2c3ccc(Cl)cc3c3cc(Cl)ccc32)cc1 (stereo unspecified)	4
N#C/C(=C/c1ccc(O)c(O)c1)C(=O)Nc1ccccc1	18
NC(=O)CSc1nc2ccccc2n1Cc1ccccc1F	1
O=C(Cn1cnc2ccccc2c1=O)Nc1ccc(I)cc1	-4
C[C@H](CO)N1C[C@H](C)[C@H](CN(C)Cc2cccc(F)c2)Oc2cc(C#CC3CC3)ccc2S1(=O)=O	84*
O=C(NO)c1cccc(C(=O)N/N=C/c2cc(Br)ccc2O)c1	8
c1cnc(SCCCCOc2ccc3c(c2)CCC3)nc1	54*
COc1cc(C(F)(F)F)cc(C(F)(F)F)c1C(=O)N1CCC(C(=O)c2ccc(Cl)cc2)CC1	-2
Cc1ccccc1NC(=O)CSc1nnc(-c2cccc(Cl)c2)n1C	11
CCOC(=O)c1c(NC(=O)CSc2nc3ccccc3c(=O)[nH]2)sc2c1CCCC2	76*
COC(=O)C(CC#Cc1ccc2c(c1)[C@]1(C(=O)N2)[C@H](c2ccccc2OCCO)N2[C@H](c3ccccc3)[C@H](c3ccccc3)OC(=O)[C@H]2[C@@H]1C(=O)O)C(=O)OC	69*
COc1ccc(S(=O)(=O)N(C)CC(=O)Nc2ccccc2F)cc1C	4
